Source: PubChem BioAssay (NCI)
Where “and” joins values, the source holds several entries; their conditions need not be identical. Equal entries are not always repeated. About 83,000 compounds went through this panel and 20% of them were active in at least one assay; those are over-represented in the sample as a whole.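 Growth was measured after 48 h exposure to one concentration of compound in 96-well plates. Values under 10 count as active.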 Calls of active or inactive are those of the source.

The compounds below were run on MDA-MB-468 breast (assay: NCI-60 one-dose screen, 48 h (100 = growth as untreated, 0 = no growth, -100 = all killed)). Details: 10 µM unless noted.
COc1cc(C(=O)/C=C/c2sc(Cl)nc2Cl)cc(OC)c1OC was tested, and the growth was -50.9% (active). O=C(NCc1cccc(CNC(=O)Nc2nc3ccccc3[nH]2)c1)Nc1nc2ccccc2[nH]1 was tested, and the growth was -20.2% (active). NC(C(=O)O)C(O)c1ccc(OCc2ccccc2)c(OCc2ccccc2)c1 (stereo not given) was tested, and the growth was 104% (inactive). In the case of CC(=S)NC(=O)C(=O)/C=C1/NC(=O)C(=O)S1, the growth is reported as 102% (inactive). In the case of Cc1cc(=O)oc2c1ccc1oc(C(=O)c3ccccc3)c(C)c12, the growth is reported as 76.1% (inactive). In the case of CCN(CC)CCNc1nc2ccccc2c2c(=O)c3cc(Cl)ccc3sc12, the growth is reported as 56.2% (inactive). In the case of FC(F)(F)C1=NNC(c2ccc3ccccc3c2)=NN1, the growth is reported as 108% (inactive). With COc1ccc(OC)c(/C=C/C(=O)c2c(C)nc3ccccc3c2/C=C/c2ccccc2)c1 the growth was 60.5% (inactive). With O=C(Nc1ccc(Nc2ccncc2)cc1)c1ccc(C(=O)Nc2ccc(Nc3ccncc3)cc2)cc1 the growth was 2.69% (active). In the case of Cc1ccc(C(=O)c2ccc(CC(=O)N/N=C/c3ccc(O)cc3O)n2C)cc1, the growth is reported as 46.8% (inactive). For O=C(/C=C/c1cc2ccccc2[nH]c1=O)c1ccc(O)cc1, the growth was 0.877% (active). For CCCCN1CCN(c2ccc3nc(-c4ccc5nc(-c6ccc(C(F)(F)F)cc6)[nH]c5c4)[nH]c3c2)CC1, the growth was -62.1% (active). COc1cc(Cn2cc3c(c2)-c2onc(CN4CCOCC4)c2CC3)cc(OC)c1OC was tested, and the growth was 81.5% (inactive). COc1cc2cc(Oc3ccc(NC(=O)Nc4ccccc4)cc3)c(C)nc2cc1OCCN1CCCCC1 was tested, and the growth was 79.5% (inactive). In the case of Nc1ccccc1SC1CC(=O)N(c2cccc3ccccc23)C1=O (stereo not given), the growth is reported as 87% (inactive). COC(=O)CCCCCCCCC1(C)C=CC(C(C)O)=CC1 (stereo not given) was tested, and the growth was 107% (inactive). In the case of CCN(CC)c1ccc(C(=O)c2ccccc2)cc1, the growth is reported as 105% (inactive). With O=C(NOCCO)c1cc(CN2OCCCC2=O)c(F)c(F)c1Nc1ccc(I)cc1F the growth was 114% (inactive). In the case of CC[C@@](C)(NC(=O)[C@H](C)NC(=O)CCNC(=O)C(C)(C)NC(=O)[C@H](C)NC(=O)[C@@H]1CCCN1C(=O)[C@@](C)(CC)NC(=O)[C@H](Cc1ccccc1)NC(=O)C1CCCN1C(=O)C(C)(C)NC(=O)C1CCCN1C(=O)C(C)(C)NC(C)=O)C(=O)NCCC(=O)N[C@@H](CC(C)C)C(=O)NC(C)(C)C(=O)NCCC(=O)N[C@@H](CC(C)C)C(=O)NC(C)(C)C(=O)NC(C)(C)C(=O)N[C@@H](CC(C)C)C(=O)NCCC(=O)NCO (stereo not given in full), the growth is reported as -91.9% (active). In the case of COC(=O)C1(CC(C)=O)NC(=S)NC(=O)C1C#N (stereo not given), the growth is reported as 96% (inactive). In the case of C=C(C)[C@@H]1CC[C@]2(C(N)=O)CC[C@]3(C)[C@H](CC[C@@H]4[C@@]5(C)C/C(=C/c6cccnc6)C(=O)C(C)(C)[C@@H]5CC[C@]43C)[C@@H]12, the growth is reported as 14.5% [100 µM] (inactive). With Oc1cccnc1CN1CCOCC1 the growth was 97.2% (inactive) and 102% (inactive). In the case of COc1ccc(/C=C2\N=C(Nc3ccccc3)N(NC(=O)c3ccccn3)C2=O)cc1, the growth is reported as 97.2% (inactive). With Nc1ccc(/C=N/Nc2ccnc3c(N)cccc23)c2cccnc12 the growth was -38.4% (active). With Cc1cc2c(F)c(Oc3ncnc(Nc4ccc(N5C[C@@H](C)N[C@@H](C)C5)cc4)c3C#N)cc(F)c2[nH]1 the growth was -5% (active). For Cn1cccc1/C=C1/SC(=S)N(CCc2ccc(O)cc2)C1=O, the growth was 10.3% (inactive). With COc1ccccc1N1CCN(CCn2c(=O)c3c(c4ccccc4n3C)n(C)c2=O)CC1 the growth was 92% (inactive). For CC(C)(C)OC(=O)c1ccc(NCc2cc(O)ccc2O)cc1, the growth was -17.6% (active). With COc1ccc(OC)c(/C=C/c2nnc(Nc3ccccc3)o2)c1 the growth was 103% (inactive). For CCN(CC)Cc1cc(Nc2c3ccc(Cl)cc3nc3c(C)cccc23)ccc1O, the growth was -67% (active). For COc1cc(NS(C)(=O)=O)ccc1Nc1c2ccccc2nc2ccccc12, the growth was -3.7% (active) and -17.8% (active). In the case of CC1(C)C(=O)/C(=C\c2cccnc2)C[C@]2(C)[C@H]3CC[C@@H]4[C@@H](C(=O)/C=C/c5ccncc5)CC[C@@]4(C)[C@]3(C)CC[C@@H]12, the growth is reported as -5.14% (active). With Cc1cn(-c2cc(NC(=O)c3ccc(C)c(Nc4nccc(-c5cnccn5)n4)c3)cc(C(F)(F)F)c2)cn1 the growth was 103% (inactive). CCCCC[C@H]1C/C=C2/C(=O)C=C[C@@H]2C/C=C\CCCC(=O)O1 was tested, and the growth was -50.6% (active). With Nc1cc(-c2ccc(Cl)cc2)nn1-c1nc2ccccc2nc1Cc1ccccc1 the growth was 75.7% (inactive). With CCCCCCCCCCCCC[N+](C)(C)Cc1ccccc1 the growth was -25.3% (active). For O=C1c2c(O)cc(O)cc2-c2c(-c3ccc(O)cc3)oc3cc(O)cc1c23, the growth was 46.4% (inactive). O=C1c2cc(Br)ccc2Oc2cc([N+](=O)[O-])ccc2N1c1ccc(I)cc1F was tested, and the growth was 105% (inactive). For C(=C\c1c[nH]c2ccccc12)/c1ccc2ccccc2n1, the growth was 68.5% (inactive). With COc1cnc2c(c1)C(=O)c1c-2n(CCCNC(C)C)c(=O)c2cc(F)ccc12 the growth was -63.6% (active).
